Only some compounds are listed: those with a hit (about 9.2% of all), similar ones and a draw of the others.
ELG1 DNA repair: qHTS screen for small molecules that inhibit ELG1-dependent DNA repair in human embryonic kidney (HEK293T) cells expressing luciferase-tagged ELG1 | HEK293T ELG1-luciferase reporter, luminescence, 16 h; DNA damage induced by 5-fluorouridine | Potency, µM (doses to about 46.1 µM), without a hit: at the top dose activity change, negative = inhibition, most hits filed as inhibitors | hit rate 2.3% among 330,000; further: on the % scale 0 is the no-effect control and ±100 the full control effect; nearly all actives have a fitted effect of over 55% in size
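DMSO vehicle served as the neutral condition. Each well held 2,000 cells given 5-fluorouridine plus compound; after 16 hr at 37 °C/5% CO2, ONE-Glo was added and luciferase measured 30 min later.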
FLuc counter: qHTS profiling assay for firefly luciferase inhibitor/activator using purifed enzyme and Km concentrations of substrates (counterscreen for miR-21 project); purified FLuc, Km substrates, luminescence inhibition; Potency, µM (top dose mostly 57.5 µM), inactives show at the highest dose activity change, negative = inhibition, usual class: inhibitors; hit rate 6.9% among 360,000; AID 588342, 2011;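 further: plate controls were vehicle for no effect and reference inhibitor for full effect; nearly all actives have a fitted effect of over 55% in size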
Target sequence (P08659 whole entry, looked up): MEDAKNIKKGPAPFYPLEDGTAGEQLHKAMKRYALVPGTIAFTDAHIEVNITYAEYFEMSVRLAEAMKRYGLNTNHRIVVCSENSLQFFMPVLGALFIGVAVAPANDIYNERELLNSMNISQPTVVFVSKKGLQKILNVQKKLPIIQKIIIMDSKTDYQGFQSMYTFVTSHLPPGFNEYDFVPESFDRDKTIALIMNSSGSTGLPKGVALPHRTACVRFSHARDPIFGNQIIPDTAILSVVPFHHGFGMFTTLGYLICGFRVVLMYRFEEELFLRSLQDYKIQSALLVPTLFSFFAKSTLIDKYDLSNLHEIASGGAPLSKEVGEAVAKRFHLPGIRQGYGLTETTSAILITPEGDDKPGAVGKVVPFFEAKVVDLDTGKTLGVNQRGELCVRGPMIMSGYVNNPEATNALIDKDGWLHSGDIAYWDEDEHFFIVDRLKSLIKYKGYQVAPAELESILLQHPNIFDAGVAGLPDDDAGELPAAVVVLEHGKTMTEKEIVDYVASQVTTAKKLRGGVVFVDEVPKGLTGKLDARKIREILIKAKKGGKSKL
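Purified P. pyralis luciferase, 10 nM final, with Km-level 10 uM D-luciferin and 10 uM ATP in 50 mM Tris acetate pH 7.5, 10 mM Mg acetate, 0.01% Tween-20, 0.05% BSA; 6-point qHTS titration about 60 µM downward; luminescence read.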
SMN2 splice up: qHTS Assay for Enhancers of SMN2 Splice Variant Expression. AID 1458, 2008. HEK293 SMN2-luciferase splicing reporter, luminescence, 30-36 h. Potency, µM (series often up to 46.1 µM), inactives show top-dose activity change, positive = activation, hits mostly activators. hit rate 2.8% among 210,000; further: % of control where 0% means no effect; nearly all actives have a fitted effect of over 55% in size
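HEK293 cells carry an SMN2 minigene-luciferase reporter in which exon 7 inclusion puts luciferase in frame. Cells were seeded at 2000 cells/well, attached for 10-12 hours, then exposed to compounds for 30-36 hours at 37C before ONE-Glo luminescence.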
ELG1 genotoxic: qHTS screen for small molecules that induce genotoxicity in human embryonic kidney (HEK293T) cells expressing luciferase-tagged ELG1; HEK293T ELG1-luciferase reporter, luminescence, 16 h; Potency, µM (top dose mostly 46 µM), for the others: top-dose activity change, positive = activation, usual class: activators; hit rate 1.3% among 330,000; AID 504466, 2011; further: % of control where 0% means no effect; nearly all actives have a fitted effect of over 60% in size
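Genotoxicity was scored as increased ELG1-luciferase reporter signal, measured by ONE-Glo luminescence (30 min, room temperature). Compound or vehicle exposure of the HEK293T reporter cells lasted 16 hr at 37°C.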
NPC1 prom act: qHTS Assay for NPC1 Promoter Activators; AID 485313, 2010; Huh7 NPC1 promoter luciferase reporter, 24 h; Potency, µM (doses to about 9.22 µM), without a hit: at the highest dose activation, actives largely listed as activators; hit rate 2.4% among 320,000; further: % of control where 0% means no effect; nearly all actives have a fitted effect of over 60% in size
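Compounds in DMSO were transferred onto Huh7 NPC1-luciferase reporter cells pre-incubated 2 h; after 24 h at 37 °C, Amplite reagent was dispensed and luminescence recorded 10 min later.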
Rab9 promoter act: qHTS Assay for Rab9 Promoter Activators | Huh7 Rab9 promoter-luciferase reporter, luminescence, 24 h | Potency, µM (top dose mostly 9.22 µM), for the others: at the top dose activation, negative = inhibition, most hits filed as activators | hit rate 2.8% among 320,000; further: % of control where 0% means no effect; nearly all actives have a fitted effect of over 60% in size
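Huh7 cells stably carrying Rab9 promoter–luciferase reporter, plated 1500 cells/well, compound added after 2 h and incubated 24 h at 37 °C; luciferase luminescence then read after 10 min with detection reagent.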
* = called active by the depositor; ? = inconclusive; · = not tested or not shown; [ ] = dose if it differs, or a comment. The call rests on the fitted dose curve; in most records, active means well fitted curve in the direction sought with a large enough effect; inconclusive means small, poorly fitted or top-dose-only effect, or another doubt; inactive means no such curve, though single readings can be large; an effect the other way counts as inactive or inconclusive. Potency means the concentration at half of the fitted maximal effect.

SMILES	ELG1 DNA repair	FLuc counter	SMN2 splice up	ELG1 genotoxic	NPC1 prom act	Rab9 promoter act
CC(C)(C)C(=O)[C@H](C(c1ccccc1)N1CCOCC1)N1CCOCC1 (some centres not stated)	·	·	1%[9.22 µM]	·	·	·
CCN1CCN(c2csc3ccc(Cl)cc3c2=O)CC1	·	15µM*	·	·	·	·
CCCOc1cccc(C(=O)Nc2cccnc2)c1	9%	?	-14%	14%	-2%	6%
Cc1cccc2cc(CN(Cc3ccco3)C(=O)c3ccncc3)c(=O)[nH]c12	11µM*	1%	-27%	-18%	-4%	-6%
COc1ccc(OCC(=O)OC(C)CN2CCOCC2)cc1 (configuration not stated)	5%	2%	2.8µM*	2%	-2%	-3%
O=C(O)c1cc(-c2ccc(/C=N/N3C(=O)C4C5C=CC(CC5)C4C3=O)o2)ccc1Cl (configuration not stated)	14%	19µM*	·	3%	1%	1%
CCOC(=O)c1cc(-c2ccc(OC)cc2)n(CCC(=O)NC2CCC(C)CC2)c1C (configuration not stated)	·	0%	·	·	·	·
CN(Cc1ccccc1)C(=O)c1ccc(NC(=O)Cc2ccc([N+](=O)[O-])cc2)cc1	?	·	·	-2%	·	·
Cc1ccc(OCC(=O)N2CCN(C(=O)c3ccc([N+](=O)[O-])cc3)CC2)cc1	?	-7%	·	0%	-9%	0%
CCCn1nc(NC(=O)c2cccs2)c2cc3ccc(C)cc3nc21	-27%	?	·	-9%	-2%	-1%
COc1ccc(CN(C)S(=O)(=O)c2nnc(NC(=O)C(C)C)s2)cc1OC	·	-4%	·	·	·	·
CCCn1c(C)cc(C(=O)CN2C(=O)c3cccc(N)c3C2=O)c1C	?	2.7µM*	?	?	2.8µM*	3.2µM*
COc1cc(OC)c(N(C)S(=O)(=O)c2cccc(C(=O)NC3=NCCS3)c2)cc1Cl	16µM*	-1%	·	-10%	2%	-8%
O=C(Nc1ccccc1Cl)c1ccc2nccnc2c1	?	11µM*	·	2%	3.2µM*	2.5µM*
COc1cccc(OCc2cc(/C=N/Nc3ccc(C(=O)O)cc3)ccc2OC)c1	?	6.7µM*	·	4.6µM*	18%	?
CC(C)(C)C(=O)Nc1ccc(-c2nc3ccccc3s2)cc1	·	0.015µM*	·	·	·	·
CCc1ccc(-c2nc(CSCC(=O)NCc3ccco3)c(C)o2)cc1	?	24µM*	-85%	-6%	-15%	-16%
O=C(Oc1ccc2c3c(c(=O)oc2c1)CCCC3)c1ccco1	-1%	17µM*	6%	1%	-5%	-1%
